Measured values as given in PubChem BioAssay (NCI).
The panel holds about 83,000 compounds, 20% with a hit somewhere; the sample as a whole holds those more often.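 How to read the values: 0–100, growth inhibition (40 = 60% inhibited); 0, no net growth; -100 to 0, cell death (-40 = 40% of starting cells died; -100 = all dead).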 Unmarked numbers belong to inactive results. Calls of active or inactive are those of the source. Rule for the calls: active = growth percent below 10; inactive = the rest.

Tested on: HL-60(TB) leukemia
Assay: NCI-60 one-dose screen, 48 h (100 = growth as untreated, 0 = no growth, -100 = all killed)
Details: 10 µM unless noted

| Structure (SMILES) | growth |
| --- | --- |
| CCCCCCn1c(O)c(N=Nc2nc(-c3cc4ccccc4oc3=O)cs2)c2ccccc21 | 87.8% |
| CCOC(=O)/C=C/c1cccc2c1C(=O)NC(C)(c1cc3cc(Br)ccc3oc1=O)N2 (configuration not stated) | 27.3% |
| Cc1ccc(S(=O)(=O)c2nc(S(=O)(=O)c3ccc(C)cc3)c(N3CCC(O)CC3)s2)cc1 | 35.5% |
| O=C(Cc1c(-c2ccccc2[N+](=O)[O-])n(-c2ncnc3c2c(-c2ccccc2)c(-c2ccccc2)n3Cc2ccccc2)[nH]c1=O)c1ccc(Cl)c(Cl)c1 | 1.19% (active) |
| Cc1ccc(N=Nc2c(N)nn3c(-c4cc5cc(Br)ccc5oc4=O)ccnc23)cc1 | 83.2% |
| O=C(Nc1ccc(F)cc1)Nc1nc2ccc([N+](=O)[O-])cc2s1 | -11.5% (active) |
| CS(=O)(=O)Nc1ccc(-c2ccc3c(c2)ncn3-c2ccc(NC(=O)Nc3ccc(Br)cc3)cc2)cc1 | -42% (active) |
| Cn1cc(/C=N/Nc2ccnc3cc(Cl)ccc23)c2ccccc21 | -60.3% (active) |
| CN(C)c1nc(NCCNS(=O)(=O)c2ccc(C3=Nc4c(N)nc(N)nc4NC(c4ccc(F)cc4)C3)cc2)nc(Nc2ccc(F)cc2)n1 (configuration not stated) | -25.1% (active) |
| COc1ccc(OC)c(-c2cc(-c3c[nH]c4ccccc34)nc(N)c2C#N)c1 | -32.2% (active) |
| O=C(CSc1nc2sc3c(c2c(=O)n1-c1ccc(Cl)cc1)CCCC3)N/N=C/C=C/c1ccccc1 | 64.5% |
| Cc1ccc(NC(=O)CN2CCN(c3ncnc4c3cnn4-c3ccccc3)CC2)cc1 | 95.4% |
| CC(=O)Nc1ccc(-n2cnc3cc(-c4ccc(NS(C)(=O)=O)cc4)ccc32)cc1 | 59.9% |
| CN1CCCN(Cc2ccc(C(=O)Nc3cccc(Nc4ccc5cc(O)ccc5n4)c3)cc2C(F)(F)F)CC1 | 73.7% |
| O=C(Nc1ccc(F)c(Cl)c1)c1cc(-c2ccc(F)cc2F)ccc1O | -41.3% (active) |
| Cn1ncc2c(N)nc(Oc3ccccc3-c3ccccc3)nc21 | -18.4% (active) |
| O=C(NN1C(=O)/C(=C/C=C/c2ccc([N+](=O)[O-])o2)SC1=S)c1ccc([N+](=O)[O-])cc1 | -7.3% (active) |
| N#Cc1c(NC(=O)c2ccc(C(F)(F)F)cc2C(F)(F)F)sc2c1CCC(=O)C2 | -24% (active) |
| CCN(CC)c1ccnc(CNCCSC(c2ccccc2)(c2ccccc2)c2ccc(OC)cc2)c1 | -34.3% (active) |

| Structure (SMILES) | growth |
| --- | --- |
| CC1=C(C(=O)Nc2ccccc2)C(c2ccc3ccccc3c2)n2c(nc3ccccc32)N1 (configuration not stated) | 57.4% |
| O=C(N/N=C/c1ccc(Br)o1)c1[nH]c2ccc(Br)cc2c1-c1ccccc1 | -48.7% (active) |
| O=c1oc2ccccc2cc1-c1csc(N=Nc2c(O)[nH]c3ccc(Cl)cc23)n1 | 99.1% |
| COC(=O)c1cc(C(=O)C(C)(C)C)n2c3ccccc3c3ccccc3c12 | 90.4% |
| S=c1nc(-c2ccccc2)cc(-c2cc3ccccc3nc2Cl)[nH]1 | 8.96% (active) |
| CC1(c2ccccc2)NC(=O)N(CC(=O)Nc2ccc(C(=O)/C=C/c3ccccc3)cc2)C1=O (configuration not stated) | 10.1% |
| COc1ccc2c(c1)c(-c1cc3nc(-c4cn(C)c5ncccc45)cc(N)n3n1)cn2C | -66.3% (active) |
| COc1ccc(NC(=O)Cn2c(/C=C/c3ccc([N+](=O)[O-])cc3)nc3ccccc3c2=O)cc1 | 112% |
| COC(=O)c1c(C(=O)OC)c2c3ccccc3c3ccccc3n2c1C(=O)C(C)(C)C | 72.5% |
| CCOC(=O)C1=C(N)N(c2ccccc2)C2=C(C(=O)CC(C)(C)C2)C1c1ccc(Cl)cc1 (configuration not stated) | 6.03% (active) |
| COc1cc2oc(-c3cccc(C(=O)Nc4ccc(Cl)cc4)c3)cc(=O)c2c(OCCNC(=O)[C@H](CO)NC(=O)OC(C)(C)C)c1OC | -32.5% (active) |
| N#C/C(=C1/C(=O)Nc2ccccc21)c1nnc(NC(=O)c2ccc(-n3c(=O)[nH]c4ccccc4c3=O)cc2)s1 | 7.15% (active) |
| O=C1c2cccc3c(N4CCN(Cc5ccccc5)CC4)ccc(c23)C(=O)N1c1cccc(-c2nn(-c3ccccc3)cc2-c2nc3ccccc3s2)c1 | 105% |
| Cn1nc(C(F)(F)F)cc1-c1cc(Cl)c(COc2ccc(Cl)cc2)c(-c2ccc(Cl)c(C(F)(F)F)c2)c1O | -22.5% (active) |
| COc1ccc(NC(=O)Nc2ccc(OCC(=O)N=Nc3c(O)[nH]c4ccc([N+](=O)[O-])cc34)cc2)cc1 | 99% |
| O=C1/C(=C/C=C/c2ccco2)SC(=S)N1CC(=S)C1C=CS(=O)(=O)C1 (configuration not stated) | 59.4% |
| O=C(/C=C/Nc1ccc2oc(=O)ccc2c1)c1cc2cc(Br)ccc2oc1=O | 131% |
| Cc1ccc(-c2cc(C(=O)N=Nc3c(O)[nH]c4ccc(F)cc34)c3ccccc3n2)cc1 | 88.4% |
